According to PubChem BioAssay (EPA / NIEHS):
Activity calls are given as the source filed them. The calls were made as follows: active = hit-call score of the fitted dose curve at least 0.9, where 1 is the maximum; inactive = score below 0.9.

Tests used:
[1] = target: CCAAT/enhancer-binding protein beta (Homo sapiens) (UniProt P17676); assay: ATG_C_EBP_CIS: Attagene CIS-FACTORIAL HepG2 Assay for human CCAAT/Enhancer Binding Protein (C/EBP) beta (AID 2282927); conditions: HepG2 Attagene cis-factorial transcription factor reporter; actives raise or lower the signal
Outline: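 Endogenous C/EBPb-driven reporter transcripts measured in transfected human HepG2 cells at 24 h via RT-PCR and capillary electrophoresis of labelled fragments. Activity fitted in both directions relative to DMSO baseline.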

[2] = ATG_CMV_CIS: Attagene CIS-FACTORIAL HepG2 Assay for human CMV (Internal Marker) (AID 2282928); conditions: HepG2 CMV promoter reporter, transcription factor profiling; actives raise or lower the signal;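 also: endpoint acts as a background internal control marker rather than a target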
Outline: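 Cell system: HepG2, transiently transfected multiple reporter units under cis promoters. Exposure: 24 h. Detection: RT-PCR, FAM labeling, HpaI digestion, capillary electrophoresis. Analysis: bidirectional, DMSO baseline.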

[3] = ATG_DR4_LXR_CIS: Attagene CIS-FACTORIAL HepG2 Assay for human Liver X Receptor (LXR), DR4 submotif (AID 2282929); conditions: HepG2 Attagene DR4 cis-reporter, mRNA transcription; actives raise or lower the signal
Outline: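 Endogenous factor activity at a DR4 cis-element is read as reporter mRNA in transiently transfected HepG2 cells. Exposure lasts 24 h; transcripts are amplified, fluorescently labelled and sized by capillary electrophoresis, with DMSO as baseline.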

[4] = target: Aryl hydrocarbon receptor (Homo sapiens) (UniProt P35869); assay: ATG_Ahr_CIS: Attagene CIS-FACTORIAL HepG2 Assay for human Aryl Hydrocarbon Receptor (Ahr) (AID 2282930); conditions: HepG2 AhR cis-factorial reporter transcription; actives raise or lower the signal
Outline: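 Reporter mRNA levels, quantified by RT-PCR and fluorescent capillary electrophoresis, reflect endogenous AhR transcriptional activity in HepG2 cells carrying transfected cis-promoter reporter constructs. Readout at 24 h post-dose; gain or loss fitted against DMSO baseline.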

[5] = ATG_AP_1_CIS: Attagene CIS-FACTORIAL HepG2 Assay for human Activator Protein 1 (AP-1) (AID 2282931); conditions: HepG2 Attagene cis-factorial AP-1 reporter mRNA; actives raise or lower the signal
Outline: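 Fluorescence of labelled PCR fragments separated by capillary electrophoresis gives reporter mRNA levels. HepG2 with transfected cis-regulated reporter units, 24 h exposure; DMSO serves as baseline for bidirectional curve fits.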

[6] = ATG_AP_2_CIS: Attagene CIS-FACTORIAL HepG2 Assay for human Activator Protein 2 (AP-2) (AID 2282932); conditions: HepG2 AP-2 cis-reporter, Attagene transcription factor profiling; actives raise or lower the signal
Outline: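 HepG2, transient MRTU transfection, cis-regulated reporters; 24 h compound exposure; RNA isolated, RT-PCR, 6-FAM labelling, HpaI digest, CE fluorescence. DMSO = negative control/baseline, bidirectional fit.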

[7] = ATG_BRE_CIS: Attagene CIS-FACTORIAL HepG2 Assay for human Bone Morphogenetic Protein (BMP) Response Element (BRE) (AID 2282933); conditions: HepG2 BMP response element reporter, Attagene transcription factor profiling; actives raise or lower the signal
Outline: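 Endogenous transcription factor activity read in transiently transfected HepG2 cells after 24 h chemical exposure. Bidirectional curve fitting against DMSO; readout is reporter transcript level by RT-PCR with capillary electrophoresis of labelled products.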

[8] = target: Retinoic acid receptor alpha (Homo sapiens) (UniProt P10276); assay: ATG_DR5_RAR_CIS: Attagene CIS-FACTORIAL HepG2 Assay for human Retinoic Acid Receptor Alpha (RARE), DR5 submotif (AID 2282934); conditions: HepG2 Attagene cis-factorial RARE DR5 reporter, mRNA; actives raise or lower the signal
Outline: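 Reporter transcripts from a DR5-regulated unit, measured via RT-PCR plus capillary electrophoresis, reflect endogenous RAR activity in transiently transfected human HepG2 liver cells. Exposure lasted 24 h; gain or loss of signal scored against DMSO.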

[9] = target: Transcription factor E2F1 (Homo sapiens) (UniProt Q01094); assay: ATG_E2F_CIS: Attagene CIS-FACTORIAL HepG2 Assay for human E2F Transcription Factor 1 (AID 2282935); conditions: HepG2 Attagene cis-reporter, E2F reporter RNA transcripts; actives raise or lower the signal
Outline: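 Cis-element reporter mRNA induction in transiently transfected HepG2, 24 h exposure. Activity fitted in both directions relative to DMSO negative control.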

[10] = ATG_E_Box_CIS: Attagene CIS-FACTORIAL HepG2 Assay for human Enhancer Box (E-box) (AID 2282936); conditions: HepG2 E-box cis-reporter transcription, actives raise or lower the signal
Outline: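 Cells: HepG2 (human liver), transient MRTU transfection. Exposure 24 h. RNA → oligo(dT) RT → PCR → 6-FAM label → HpaI → CE. Activity fitted both directions relative to DMSO.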

[11] = ATG_M_61_CIS: Attagene CIS-FACTORIAL HepG2 Assay for M61 Transcription Factor (Internal Marker) (AID 2282937); conditions: HepG2 Attagene CIS-FACTORIAL M61 internal marker reporter; actives raise or lower the signal
Outline: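 This endpoint serves as an internal background control within a multiplexed HepG2 cis-reporter panel. Cells are exposed for 24 h; reporter mRNA is amplified, fluorescently labelled and sized by capillary electrophoresis, with DMSO as negative control.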

[12] = ATG_EGR_CIS: Attagene CIS-FACTORIAL HepG2 Assay for human Early Growth Response 1 (EGR1) (AID 2282938); conditions: HepG2 Attagene CIS-FACTORIAL EGR reporter mRNA; actives raise or lower the signal
Outline: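 HepG2, transient MRTU transfection (cis promoters), 24 h compound. RNA → RT (oligo-dT) → PCR → 6-FAM labelling → HpaI cut → CE fluorescence. Bidirectional fit, DMSO baseline.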

[13] = ATG_M_19_CIS: Attagene CIS-FACTORIAL HepG2 Assay for M19 Transcription Factor (Internal Marker) (AID 2282939); conditions: HepG2 Attagene CIS-FACTORIAL M19 internal marker reporter; actives raise or lower the signal
Outline: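 Internal marker readout, fitted in both directions against DMSO, from HepG2 cells carrying transfected cis-element reporter constructs; RT-PCR and capillary electrophoresis of reporter mRNA after 24 h exposure.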

[14] = ATG_ERE_CIS: Attagene CIS-FACTORIAL HepG2 Assay for Estrogen Response Element (ERE) (AID 2282940); conditions: HepG2 ERE cis-reporter, Attagene RNA transcript; actives raise or lower the signal
Outline: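 After 24 h compound treatment, RNA from transfected HepG2 cells was reverse-transcribed, reporter cDNA PCR-amplified, FAM-labelled, HpaI-cut and resolved by capillary electrophoresis. ERE-driven cis reporter transcripts reflect endogenous factors; gain or loss scored against DMSO.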

[15] = target: Hepatocyte nuclear factor 3-beta (Homo sapiens) (UniProt Q9Y261); assay: ATG_FoxA2_CIS: Attagene CIS-FACTORIAL HepG2 Assay for human Forkhead box A2 (FOXA2) (AID 2282942); conditions: HepG2 cis-reporter transcription factor activity, 24 h; actives raise or lower the signal
Outline: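 Cells: HepG2, transient multiplex reporter transfection. Exposure 24 h. Detection: reporter-specific RT-PCR, fluorescent labelling, restriction digest, capillary electrophoresis. Analysis: bidirectional curve fit, DMSO as negative control.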

[16] = ATG_FoxO_CIS: Attagene CIS-FACTORIAL HepG2 Assay for human Forkhead box O (FoxO) (AID 2282943); conditions: HepG2 Attagene cis-reporter, FoxO element, mRNA; actives raise or lower the signal
Outline: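 Endogenous transcription factor activity read from multiplexed cis-promoter reporter transcripts in transiently transfected HepG2, 24 h after dosing. Reporter RNA measured via RT-PCR plus capillary electrophoresis of FAM-labeled products; gain or loss relative to DMSO.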

[17] = ATG_GATA_CIS: Attagene CIS-FACTORIAL HepG2 Assay for human GATA Binding Protein (AID 2282944); conditions: HepG2 GATA cis-element reporter, Attagene multiplex mRNA; actives raise or lower the signal
Outline: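 Reporter transcripts from a GATA cis-regulated unit, among multiplexed reporters in transfected HepG2 cells, were measured by RT-PCR with capillary electrophoresis after 24 h dosing. Induction or loss scored relative to DMSO.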

[18] = ATG_GLI_CIS: Attagene CIS-FACTORIAL HepG2 Assay for human Zinc Finger Protein GLI1 (AID 2282945); conditions: HepG2, Attagene cis-factorial reporter mRNA, GLI element; actives raise or lower the signal
Outline: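 Bidirectional curve fits relative to DMSO, using reporter mRNA levels from RT-PCR plus capillary electrophoresis. Cells were HepG2 transiently carrying cis-regulated reporter constructs, harvested 24 h after dosing.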

[19] = target: Bile acid receptor (Homo sapiens) (UniProt Q96RI1); assay: ATG_IR1_CIS: Attagene CIS-FACTORIAL HepG2 Assay for human Nuclear Receptor Subfamily 1 Group H Member 4 (NR1H4), IR1 submotif (AID 2282946); conditions: IR1 reporter transcription, actives raise or lower the signal
Outline: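 Cells (human HepG2) carry transiently transfected cis-promoter reporter transcription units. Compounds are incubated 24 h, total RNA is reverse-transcribed and amplified, and labelled fragments are resolved by capillary electrophoresis. Curves use DMSO as baseline.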

[20] = ATG_Ets_CIS: Attagene CIS-FACTORIAL HepG2 Assay for human Erythroblast Transformation Specific (ETS) (AID 2282941); conditions: HepG2 ETS cis-reporter transcription, actives raise or lower the signal
Outline: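 After transient cis-reporter transfection, HepG2 cells receive test chemical for 24 h. Reporter mRNA levels, measured by RT-PCR and capillary electrophoresis fluorescence, are analysed bidirectionally relative to the DMSO baseline.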

Retinoic acid receptor alpha (Homo sapiens), sequence (P10276 whole entry, looked up): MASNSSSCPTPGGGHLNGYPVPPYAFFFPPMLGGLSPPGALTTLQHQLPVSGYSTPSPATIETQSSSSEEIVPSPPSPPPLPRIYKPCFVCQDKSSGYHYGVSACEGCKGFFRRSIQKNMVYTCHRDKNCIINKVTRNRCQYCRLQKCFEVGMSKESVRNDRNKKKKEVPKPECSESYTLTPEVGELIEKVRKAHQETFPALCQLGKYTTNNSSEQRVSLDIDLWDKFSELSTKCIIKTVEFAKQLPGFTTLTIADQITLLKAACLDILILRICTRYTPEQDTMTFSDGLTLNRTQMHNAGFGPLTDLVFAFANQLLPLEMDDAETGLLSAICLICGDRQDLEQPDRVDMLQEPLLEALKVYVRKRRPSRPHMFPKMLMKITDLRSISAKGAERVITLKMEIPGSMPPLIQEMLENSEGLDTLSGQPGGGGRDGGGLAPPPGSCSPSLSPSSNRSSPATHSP
Transcription factor E2F1 (Homo sapiens), sequence (Q01094 whole entry, looked up): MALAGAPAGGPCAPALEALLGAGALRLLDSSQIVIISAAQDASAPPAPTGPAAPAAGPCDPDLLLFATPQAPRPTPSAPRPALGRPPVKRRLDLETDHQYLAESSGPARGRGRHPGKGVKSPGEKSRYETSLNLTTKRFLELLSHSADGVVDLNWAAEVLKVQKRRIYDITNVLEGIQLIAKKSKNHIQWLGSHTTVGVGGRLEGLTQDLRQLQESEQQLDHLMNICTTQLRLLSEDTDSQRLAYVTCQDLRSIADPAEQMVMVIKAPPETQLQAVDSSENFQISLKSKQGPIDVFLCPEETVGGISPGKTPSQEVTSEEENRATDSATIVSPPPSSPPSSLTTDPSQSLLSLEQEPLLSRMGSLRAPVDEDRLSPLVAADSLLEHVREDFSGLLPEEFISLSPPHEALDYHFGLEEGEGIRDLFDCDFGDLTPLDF
Bile acid receptor (Homo sapiens), sequence (Q96RI1 whole entry, looked up, the tested form may be a part): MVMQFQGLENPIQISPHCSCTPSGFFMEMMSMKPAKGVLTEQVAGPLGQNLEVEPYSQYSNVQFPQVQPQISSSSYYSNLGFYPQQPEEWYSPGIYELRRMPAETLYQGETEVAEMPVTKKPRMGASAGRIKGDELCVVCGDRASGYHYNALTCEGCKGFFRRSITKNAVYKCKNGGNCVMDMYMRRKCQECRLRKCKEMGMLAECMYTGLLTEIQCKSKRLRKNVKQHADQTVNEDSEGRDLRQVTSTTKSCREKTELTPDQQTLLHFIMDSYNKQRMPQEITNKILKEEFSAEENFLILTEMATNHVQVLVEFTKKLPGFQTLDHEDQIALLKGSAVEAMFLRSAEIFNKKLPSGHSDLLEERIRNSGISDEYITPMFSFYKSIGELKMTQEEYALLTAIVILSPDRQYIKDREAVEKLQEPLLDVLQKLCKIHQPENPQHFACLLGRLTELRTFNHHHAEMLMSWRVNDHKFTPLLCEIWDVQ
Hepatocyte nuclear factor 3-beta (Homo sapiens), sequence (Q9Y261 whole entry, looked up): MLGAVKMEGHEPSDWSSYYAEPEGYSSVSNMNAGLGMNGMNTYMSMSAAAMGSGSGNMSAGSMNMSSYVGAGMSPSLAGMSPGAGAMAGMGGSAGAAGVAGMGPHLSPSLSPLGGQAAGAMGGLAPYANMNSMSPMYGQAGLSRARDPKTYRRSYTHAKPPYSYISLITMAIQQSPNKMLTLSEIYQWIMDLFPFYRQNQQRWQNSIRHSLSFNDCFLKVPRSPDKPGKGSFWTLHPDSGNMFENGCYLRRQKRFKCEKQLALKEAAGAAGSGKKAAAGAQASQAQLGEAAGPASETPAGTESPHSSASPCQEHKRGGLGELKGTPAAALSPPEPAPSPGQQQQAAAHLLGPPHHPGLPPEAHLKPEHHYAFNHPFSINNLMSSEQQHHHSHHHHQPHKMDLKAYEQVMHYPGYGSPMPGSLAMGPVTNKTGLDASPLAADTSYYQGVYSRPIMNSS
Aryl hydrocarbon receptor (Homo sapiens), sequence (P35869 whole entry, looked up): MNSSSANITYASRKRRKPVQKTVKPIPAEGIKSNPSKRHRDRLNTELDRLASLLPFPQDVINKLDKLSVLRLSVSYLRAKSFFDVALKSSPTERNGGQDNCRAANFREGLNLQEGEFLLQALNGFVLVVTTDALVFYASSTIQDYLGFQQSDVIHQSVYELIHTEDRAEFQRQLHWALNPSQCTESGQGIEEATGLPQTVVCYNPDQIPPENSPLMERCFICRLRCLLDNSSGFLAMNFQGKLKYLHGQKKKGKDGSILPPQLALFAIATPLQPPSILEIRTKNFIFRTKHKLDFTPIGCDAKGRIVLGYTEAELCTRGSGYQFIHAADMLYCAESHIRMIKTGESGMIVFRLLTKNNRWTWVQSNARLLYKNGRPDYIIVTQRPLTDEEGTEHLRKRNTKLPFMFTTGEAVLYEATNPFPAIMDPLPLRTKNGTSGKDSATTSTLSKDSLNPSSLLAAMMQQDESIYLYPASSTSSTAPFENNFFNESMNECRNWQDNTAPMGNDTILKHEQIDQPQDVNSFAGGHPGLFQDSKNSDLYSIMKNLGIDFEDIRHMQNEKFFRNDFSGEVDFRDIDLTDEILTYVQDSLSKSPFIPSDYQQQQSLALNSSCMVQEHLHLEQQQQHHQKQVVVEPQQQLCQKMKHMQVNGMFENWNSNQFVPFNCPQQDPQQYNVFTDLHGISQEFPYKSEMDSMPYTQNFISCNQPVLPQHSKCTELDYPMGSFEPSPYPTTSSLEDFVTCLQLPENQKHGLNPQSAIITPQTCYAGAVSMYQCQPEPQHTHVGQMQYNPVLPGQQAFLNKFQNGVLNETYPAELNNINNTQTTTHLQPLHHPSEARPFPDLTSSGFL
CCAAT/enhancer-binding protein beta (Homo sapiens), sequence (P17676 whole entry, looked up, the tested form may be a part): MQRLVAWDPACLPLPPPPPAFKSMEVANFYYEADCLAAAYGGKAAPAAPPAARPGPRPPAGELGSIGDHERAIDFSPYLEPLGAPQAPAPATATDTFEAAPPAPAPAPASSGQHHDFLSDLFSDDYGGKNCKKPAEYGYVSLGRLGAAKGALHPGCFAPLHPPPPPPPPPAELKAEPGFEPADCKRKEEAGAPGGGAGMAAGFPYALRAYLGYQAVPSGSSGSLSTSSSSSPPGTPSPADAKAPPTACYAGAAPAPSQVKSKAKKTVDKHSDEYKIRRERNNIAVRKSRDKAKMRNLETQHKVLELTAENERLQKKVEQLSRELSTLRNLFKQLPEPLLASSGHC

## C=CC(=O)OCCCCCC(C)C
[1]
  outcome: inactive
[2]
  outcome: inactive
[3]
  outcome: inactive
[4]
  outcome: inactive
[5]
  outcome: inactive
[6]
  outcome: inactive
[7]
  outcome: inactive
[8]
  outcome: inactive
[9]
  outcome: inactive
[10]
  outcome: inactive
[11]
  outcome: inactive
[12]
  outcome: inactive
[13]
  outcome: inactive
[14]
  outcome: inactive
[15]
  outcome: inactive
[16]
  outcome: inactive
[17]
  outcome: inactive
[18]
  outcome: inactive
[19]
  outcome: inactive

## Oc1c(I)cc(I)cc1I
[1]
  outcome: inactive
[2]
  AC50: 49.3 µM (active)
[3]
  outcome: inactive
[4]
  AC50: 34.5 µM (active)
[5]
  outcome: inactive
[6]
  AC50: 63.7 µM (active)
[7]
  AC50: 43.2 µM (active)
[8]
  outcome: inactive
[9]
  outcome: inactive
[10]
  AC50: 4.99 µM (active)
[11]
  outcome: inactive
[12]
  AC50: 71.1 µM (active)
[13]
  outcome: inactive
[20]
  outcome: inactive
[16]
  AC50: 100 µM (active)
[18]
  AC50: 149 µM (active)
[19]
  outcome: inactive

## CCC(=O)C(CC(C)N(C)C)(c1ccccc1)c1ccccc1 (configuration not stated)
[1]
  outcome: inactive
[2]
  outcome: inactive
[3]
  AC50: 92.4 µM (active)
[4]
  outcome: inactive
[5]
  outcome: inactive
[6]
  outcome: inactive
[7]
  outcome: inactive
[8]
  outcome: inactive
[9]
  outcome: inactive
[10]
  AC50: 48.8 µM (active)
[11]
  outcome: inactive
[12]
  outcome: inactive
[13]
  outcome: inactive
[15]
  outcome: inactive
[16]
  outcome: inactive
[17]
  outcome: inactive
[18]
  outcome: inactive
[19]
  outcome: inactive

## CC(C)c1cccc(C(C)C)c1O
[1]
  outcome: inactive
[2]
  outcome: inactive
[3]
  outcome: inactive
[4]
  outcome: inactive
[5]
  outcome: inactive
[6]
  outcome: inactive
[7]
  outcome: inactive
[8]
  outcome: inactive
[9]
  outcome: inactive
[10]
  outcome: inactive
[11]
  outcome: inactive
[12]
  outcome: inactive
[13]
  outcome: inactive
[14]
  outcome: inactive
[15]
  outcome: inactive
[16]
  outcome: inactive
[17]
  outcome: inactive
[18]
  outcome: inactive

## O=C(NCO)NCO
[1]
  outcome: inactive
[2]
  outcome: inactive
[3]
  outcome: inactive
[4]
  outcome: inactive
[5]
  outcome: inactive
[6]
  outcome: inactive
[7]
  outcome: inactive
[9]
  outcome: inactive
[10]
  outcome: inactive
[11]
  outcome: inactive
[12]
  outcome: inactive
[13]
  outcome: inactive
[14]
  AC50: 54.5 µM (active)
[16]
  outcome: inactive
[17]
  outcome: inactive
[18]
  outcome: inactive

## CCOC(=O)Nc1cccc(OC(=O)Nc2ccccc2)c1
[1]
  outcome: inactive
[2]
  outcome: inactive
[3]
  outcome: inactive
[4]
  outcome: inactive
[5]
  outcome: inactive
[6]
  outcome: inactive
[7]
  outcome: inactive
[9]
  outcome: inactive
[10]
  outcome: inactive
[11]
  outcome: inactive
[12]
  outcome: inactive
[13]
  outcome: inactive
[14]
  outcome: inactive
[15]
  outcome: inactive
[16]
  outcome: inactive
[18]
  outcome: inactive

## COC[C@H](C)N(C(=O)CCl)c1c(C)csc1C
[1]
  outcome: inactive
[2]
  outcome: inactive
[3]
  outcome: inactive
[4]
  outcome: inactive
[5]
  outcome: inactive
[6]
  outcome: inactive
[7]
  outcome: inactive
[9]
  outcome: inactive
[10]
  outcome: inactive
[11]
  outcome: inactive
[12]
  outcome: inactive
[13]
  outcome: inactive
[14]
  outcome: inactive
[20]
  outcome: inactive
[16]
  outcome: inactive
[17]
  outcome: inactive
[18]
  outcome: inactive
[19]
  outcome: inactive
